Bioassay records: PubChem, The Scripps Research Institute Molecular Screening Center
MITF primary – human MITF inhibition, primary screen; O75030; AlphaScreen MITF homodimerization, bead proximity signal; inhibition, % at 2.6 µM; actives 0.91% (n = 650,000); AID 1259374; in the data active = inhibition above about 50%
Target sequence (O75030 whole entry, looked up): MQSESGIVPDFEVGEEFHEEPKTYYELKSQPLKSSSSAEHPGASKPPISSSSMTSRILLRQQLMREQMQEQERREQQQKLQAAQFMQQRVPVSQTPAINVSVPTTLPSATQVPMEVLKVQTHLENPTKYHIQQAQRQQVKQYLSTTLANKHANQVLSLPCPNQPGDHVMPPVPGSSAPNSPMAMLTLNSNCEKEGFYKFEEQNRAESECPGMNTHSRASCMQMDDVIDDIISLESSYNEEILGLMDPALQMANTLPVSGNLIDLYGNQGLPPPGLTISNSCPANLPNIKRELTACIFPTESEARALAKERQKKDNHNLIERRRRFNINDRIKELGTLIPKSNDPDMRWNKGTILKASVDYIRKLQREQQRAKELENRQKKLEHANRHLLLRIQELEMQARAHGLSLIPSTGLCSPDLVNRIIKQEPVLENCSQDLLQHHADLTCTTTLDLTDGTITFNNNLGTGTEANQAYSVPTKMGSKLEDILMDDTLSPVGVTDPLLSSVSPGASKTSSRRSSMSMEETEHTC
GPR151 activ – activates the human receptor GPR151. actives 1% (n = 650,000). Q8TDV0. activation, % at 11.2 µM. PathHunter beta-arrestin GPR151 cells, luminescence. AID 1508602; in the data active = activation above about 4.9%
TEAD-YAP block – TEAD-YAP interaction inhibition; inhibition, % at 9.12 µM; HEK-TIYL cells, TEAD-Gal4/YAP UAS-luciferase luminescence; actives 1.4% (n = 640,000); in the data active = inhibition above about 32%
FBW7 act – human FBW7 E3 ligase activation, primary screen | Q969H0 | AlphaScreen FBW7–phospho-cyclin E peptide binding, activator screen | normalized activity (activation), % at 26.1 µM | actives 0.13% (n = 650,000); in the data active = normalized activity above about 1.9%;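 note: purified mutant Fbw7 with reduced substrate affinity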
GPR151 conf act – confirmation of human GPR151 activators. shares compounds with GPR151 activ. activation, % at 11.2 µM. 6,700 tested, under 10 active. AID 1508609. GPR151 PathHunter beta-arrestin cells, luminescence, 90 min; % of EA-reagent control over plate median;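 active = mean percent activation across replicates above the confirmation screen cutoff of 4.91%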
GPR119 counter – GPR119 activation, counter-screen for GPR151 activators; shares compounds with GPR151 activ; GPR119 PathHunter beta-arrestin cells, luminescence, 90 min; 0 = compound-well median, 100 = enzyme-acceptor control; activation, % at 11.2 µM; actives 0.3% (n = 6,700); AID 1508611;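 active = mean percent activation in the counterscreen above 29.09%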;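 note: counterscreen on off-target GPR119 to flag nonselective hits from the GPR151 activator screen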
Of the large screens only hits and unclear results are named; the others gave an inactive call (follow-up assays come after a bar, where shown); ! = not confirmed by another sample. In the library only some 3.4% were active in any assay of this set; here they are far more common.

COc1ccc2c(c1)O/C(=C\c1ccc(OC)c(OC)c1)C2=O	GPR151 activ 5.5 | GPR151 conf act inactive | GPR119 counter inactive
Nc1nc(SCC(=O)NCc2ccccc2)[nH]c(=O)c1-c1ccccc1	GPR151 activ 6.8 | GPR151 conf act inactive | GPR119 counter inactive
c1ccc(-n2cnc3c(NCc4cccnc4)nc(-c4ccc(N5CCOCC5)nc4)nc32)cc1	GPR151 activ 5.7, TEAD-YAP block 46 | GPR151 conf act inactive | GPR119 counter inactive
CCCN1C(=O)c2ccc(C(=O)Nc3ccccc3I)cc2C1=O	none
Cn1/c(=N/N=C(/CCC(=O)O)C(=O)O)sc2ccccc21	none
CCOC(=O)c1c(NC(=O)Nc2ccc(Cl)cc2)sc2c1CC(C)(C)OC2	GPR151 activ 5.2 | GPR151 conf act inactive | GPR119 counter inactive
CC(C)(C)C(=O)OCN1c2nonc2N(COC(=O)C(C)(C)C)c2nonc21	GPR151 activ 7.9 | GPR151 conf act inactive | GPR119 counter inactive
COc1ccc(-c2nc3ccccc3c(=O)n2OC(=O)c2ccc(C(C)(C)C)cc2)cc1OC	none
CCC(=O)Nc1nnc(SCC(=O)Nc2ccc(Cl)c(Cl)c2)s1	GPR151 activ 8.9 | GPR151 conf act inactive | GPR119 counter inactive
O=C(OCc1ccc(Br)cc1)c1ccc(N2CCCC2=O)cc1	GPR151 activ 7.3 | GPR151 conf act inactive | GPR119 counter inactive
O=C(CN(Cc1ccc(F)cc1)S(=O)(=O)c1ccccc1)Nc1cccc([N+](=O)[O-])c1	GPR151 activ 5.1 | GPR151 conf act inactive | GPR119 counter inactive
CCN(CC)C(=S)SCCC(=O)NC(=O)Nc1ccc(F)cc1	GPR151 activ 23.8 | GPR151 conf act inactive | GPR119 counter inactive
COc1ccc(OC)c(C2=C/C(=C/c3cccc(OC)c3OC)C(=O)O2)c1	GPR151 activ 5.1 | GPR151 conf act inactive | GPR119 counter inactive
COc1ccc(Cl)cc1N1CC(C(=O)Nc2c(C)cccc2C)CC1=O (centres undefined)	GPR151 activ 8.3 | GPR151 conf act inactive | GPR119 counter inactive
Cc1nc2ccccc2c(=O)n1-c1ccc(N2CCOCC2)c(C(F)(F)F)c1	GPR151 activ 5.9 | GPR151 conf act inactive | GPR119 counter inactive
Cc1[nH]c2ccccc2c1C(=O)/C(C#N)=C/c1cccs1	none
CC(=O)c1ccc(NC(=O)C(=O)NC2CCCc3ccccc32)cc1 (centres undefined)	GPR151 activ 6.7 | GPR151 conf act inactive | GPR119 counter inactive
O=C(CCC/C=C\C[C@@H]1[C@@H](/C=C/[C@@H](O)CCc2ccccc2)[C@H](O)C[C@@H]1O)NC(CO)CO	none (no result: TEAD-YAP block, FBW7 act)
N#Cc1c(NC(=O)c2nn3c(C(F)(F)F)cc(-c4cccs4)nc3c2Cl)sc2c1CCCCC2	none
CC1CCN(c2ccc(C(=O)N3CCOCC3)cc2[N+](=O)[O-])CC1	GPR151 activ 5.2 | GPR151 conf act inactive | GPR119 counter inactive
CC(C)N(C(=O)CSc1nc(C2CC2)nc2ccccc12)C(C)C	none
Cc1nnc(SCc2ccccc2)[nH]c1=O	none
COc1cccc(C(=O)COC(=O)c2cc3cc(Br)cc(OC)c3oc2=O)c1	none
CCC(CC)CN1CCC2(CC1)CC2C(=O)N(C)Cc1cscn1 (centres undefined)	none
COc1ccc(OC)c(NC(=O)COc2ccc(Br)cc2C(C)(C)C)c1	GPR151 activ 5.9 | GPR151 conf act inactive | GPR119 counter inactive
CC(=O)c1ccc(-c2ccc(/C=C(\C#N)C(N)=S)o2)cc1	none
Cc1nc2ccccn2c(=O)c1CCN1CCC(C(=O)c2ccc(F)cc2)CC1	GPR151 activ 9.9! | GPR151 conf act inactive | GPR119 counter inactive
COc1ccc(C2C(C(=O)NCc3ccccc3OC)c3ccccc3C(=O)N2Cc2ccc(F)cc2)cc1 (centres undefined)	none
Cc1cccc(C(=O)Oc2ccc(/C=N/N=C(N)N)cc2)c1	GPR151 activ 8.5, TEAD-YAP block 65 | GPR151 conf act inactive | GPR119 counter inactive
CCOC(=O)c1ccccc1N/C=C(/C#N)c1nc(-c2ccc(OC)cc2)cs1	none
CCOc1ccccc1CN1CCN(Cc2cccc(F)c2)CC1CCO (centres undefined)	GPR151 activ 5.4 | GPR151 conf act inactive | GPR119 counter inactive
O=C(NCCc1ccc(Cl)cc1)C(=O)Nc1ccc(F)cc1	none
Cc1ccc(N2C(=O)C3CCCCC3C2=O)cc1F (centres undefined)	GPR151 activ 8.1 | GPR151 conf act inactive | GPR119 counter inactive
Cc1ccc(S(=O)(=O)N(CC(N)=O)Cc2cccc(C)c2)cc1	GPR151 activ 5.2 | GPR151 conf act inactive | GPR119 counter inactive
O=C(NC1CC1)c1csc(N2CCN(Cc3ccc4c(c3)OCO4)CC2)n1	none
C=CCc1c(C)nc2sc(C(=O)Nc3ccc([N+](=O)[O-])cc3)c(N)c2c1C	none
FC(F)(F)c1cccc(CNc2nc(Nc3cnccn3)nc3c2ncn3-c2ccccc2)c1	none
COC(=O)c1c(NC(=O)c2ccc([N+](=O)[O-])cc2)sc(C(=O)N2CCOCC2)c1C	GPR151 activ 5.5 | GPR151 conf act inactive | GPR119 counter inactive
CC1Cc2ccccc2N1S(=O)(=O)c1ccc(Cl)c([N+](=O)[O-])c1 (centres undefined)	none
Cc1ccc(NC(=O)CC(C)(C)C)cc1Cl	GPR151 activ 5.2 | GPR151 conf act inactive | GPR119 counter inactive
Nc1ccn([C@@H]2O[C@H](CO)[C@@H](O)C2(F)F)c(=O)n1	GPR151 activ 8.7! | GPR151 conf act inactive | GPR119 counter inactive
C/C(=N\NC(=O)CNc1ccccc1Cl)C(C)(C)C	GPR151 activ 5.9 | GPR151 conf act inactive | GPR119 counter inactive
Cc1cc(C(=O)N/N=C/c2c(O)ccc3cc([N+](=O)[O-])ccc23)n[nH]1	none
O=C(c1ccco1)N1C2CCC1CC(c1ccc(F)cc1)C2 (centres undefined)	GPR151 activ 8.6 | GPR151 conf act inactive | GPR119 counter inactive
Fc1ccc(CSc2nc3ccccc3o2)c2ccccc12	none
CCOc1ccc2nc(N3CCCC(NCCn4cccn4)CC3)nc(C)c2c1 (centres undefined)	none
CCC(C)C1N=C2c3ccccc3N=C(SCC(=O)N3CC(C)CC(C)C3)N2C1=O (centres undefined)	GPR151 activ 11.8 | GPR151 conf act inactive | GPR119 counter inactive
NC(=O)c1nc(-c2ccco2)nc2c1[nH]c(=O)n2-c1ccc(F)cc1	none
Cc1cc(Br)ccc1S(=O)(=O)N1CCOCC1	none
CCOC(=O)C1=C(CN2CCCC2)NC(=O)NC1c1cccs1 (centres undefined)	none
CCN1C(=O)[C@H]2[C@H]3[C@H](O)[C@H](O)C/C(=N\OCC(C)C)[C@@H]3CC[C@H]2C1=O	GPR151 activ 6.6 (no result: TEAD-YAP block) | GPR151 conf act inactive | GPR119 counter inactive
Brc1c(CSc2nnnn2-c2ccccc2)nc2ncccn12	none
N#Cc1ccc(N2CCc3ccccc3C2)c([N+](=O)[O-])c1	none
CCN(CC)Cc1c(C(=O)N/N=C/c2cccc([N+](=O)[O-])c2)nnn1-c1nonc1N	GPR151 activ 9.9 | GPR151 conf act inactive | GPR119 counter inactive
